Assay [1] is described as follows: antimalarial activity against Dd2 strain (AID 2302;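 active = growth inhibition above 50% at the single 2 µM test dose, taken to imply half-maximal potency below 2 µM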;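 also: 0% = DMSO untreated growth and 100% = chloroquine plus artemisinin killed control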). Conditions: P. falciparum Dd2 in RBCs, LDH growth readout, 72 h; at 2 µM; hits give high values.
Assay [2] in a line: HepG2 cytotoxicity, primary screen, cytotoxicity control for P. falciparum antimalarial project, cell-based, ATP luminescence (AID 2303;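 active = inhibition above 50%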;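 also: 0% = DMSO wells and 100% = digitonin-killed cells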). The conditions noted are these: HepG2 viability, 24-48 h, at 10 µM, hits give high values.
The target of assay [3] is L-lactate dehydrogenase (Plasmodium falciparum (isolate CDC / Honduras)) (UniProt Q27743). Briefly: PfLDH activity inhibition – cell lysate, 3D7 strain, counter-screen for P. falciparum growth inhibition project (AID 2304).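 Also: 0% = vehicle and 100% = reference inhibitor.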 Conditions: P. falciparum 3D7 crude extract, LDH APAD/NBT absorbance; at 2 µM; hits give high values. Background: A counterscreen serves to expose hits that act by an unwanted route or on another target.
Sequence of L-lactate dehydrogenase (Plasmodium falciparum (isolate CDC / Honduras)) (Q27743 whole entry, looked up): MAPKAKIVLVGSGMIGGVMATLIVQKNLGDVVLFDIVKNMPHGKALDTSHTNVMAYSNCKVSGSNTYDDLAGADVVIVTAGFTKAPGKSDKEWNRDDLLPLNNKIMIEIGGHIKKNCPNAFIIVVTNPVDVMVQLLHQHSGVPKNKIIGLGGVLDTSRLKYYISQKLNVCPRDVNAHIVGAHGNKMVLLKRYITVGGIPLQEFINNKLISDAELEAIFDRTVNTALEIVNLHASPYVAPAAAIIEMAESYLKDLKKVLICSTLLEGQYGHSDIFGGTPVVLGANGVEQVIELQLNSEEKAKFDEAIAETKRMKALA

A short description of assay [4]: inhibition of 3D7 malaria parasite growth – strain 3D7 (AID 2306).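 Also: 0% = DMSO wells and 100% = chloroquine plus artemisinin control wells.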 Conditions: P. falciparum 3D7 erythrocytic growth, LDH absorbance, 72 h; at 2 µM; hits give high values.
Assay [5] concerns the target Calcium-dependent protein kinase 1 (Plasmodium falciparum (isolate 3D7)) (UniProt P62344). Nature of the assay: PfCDPK1 kinase inhibitors, biochemical, TCAMS library (AID 1159585; cut-off not given, nearly all actives have IC50 up to about 0.98 µM;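 also: inhibitors leave more ATP so luminescence rises with inhibition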). Conditions: recombinant PfCDPK1, Kinase-Glo ATP depletion luminescence. On the technique in general: Kinase-Glo measures the ATP left after a reaction by luminescence.
The target in assay [6] is Plasmodium falciparum protein kinase 6 (PK6, PF3D7_1337100) (UniProt Q8IDW1). Nature of the assay: PfPK6 kinase inhibitors, biochemical, TCAMS library (AID 1159586). Conditions: recombinant PfPK6, Kinase-Glo ATP depletion luminescence.
Sequence of Plasmodium falciparum protein kinase 6 (PK6, PF3D7_1337100) (Q8IDW1 1-305): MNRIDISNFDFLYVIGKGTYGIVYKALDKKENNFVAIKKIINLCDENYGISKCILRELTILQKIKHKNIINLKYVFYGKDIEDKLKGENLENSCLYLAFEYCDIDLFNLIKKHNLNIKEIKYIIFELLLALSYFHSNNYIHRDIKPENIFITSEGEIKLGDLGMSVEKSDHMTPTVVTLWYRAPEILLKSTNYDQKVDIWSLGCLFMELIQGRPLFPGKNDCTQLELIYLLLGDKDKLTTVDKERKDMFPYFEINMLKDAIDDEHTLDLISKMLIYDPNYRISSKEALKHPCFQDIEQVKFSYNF
Assay [7] has as its target Protein kinase 7 (PK7), Plasmodium falciparum 3D7 (PF3D7_0213400) (UniProt Q7YTF7). Briefly: inhibition of Plasmodium PK7 catalytic activity – biochemical, TCAMS antimalarial set, Kinase-Glo luminescence (AID 1159587). The conditions noted are these: recombinant PfPK7, Kinase-Glo ATP depletion luminescence.
For assay [8], the target named is Calcium-dependent protein kinase 4 (Plasmodium falciparum (isolate 3D7)) (UniProt Q8IBS5). Briefly: PfCDPK4 kinase inhibitors, biochemical, TCAMS library (AID 1159588; cut-off not given, nearly all actives have IC50 up to about 0.91 µM). Conditions: recombinant PfCDPK4, Kinase-Glo ATP depletion luminescence.
Sequence of Calcium-dependent protein kinase 4 (Plasmodium falciparum (isolate 3D7)) (Q8IBS5 whole entry, looked up): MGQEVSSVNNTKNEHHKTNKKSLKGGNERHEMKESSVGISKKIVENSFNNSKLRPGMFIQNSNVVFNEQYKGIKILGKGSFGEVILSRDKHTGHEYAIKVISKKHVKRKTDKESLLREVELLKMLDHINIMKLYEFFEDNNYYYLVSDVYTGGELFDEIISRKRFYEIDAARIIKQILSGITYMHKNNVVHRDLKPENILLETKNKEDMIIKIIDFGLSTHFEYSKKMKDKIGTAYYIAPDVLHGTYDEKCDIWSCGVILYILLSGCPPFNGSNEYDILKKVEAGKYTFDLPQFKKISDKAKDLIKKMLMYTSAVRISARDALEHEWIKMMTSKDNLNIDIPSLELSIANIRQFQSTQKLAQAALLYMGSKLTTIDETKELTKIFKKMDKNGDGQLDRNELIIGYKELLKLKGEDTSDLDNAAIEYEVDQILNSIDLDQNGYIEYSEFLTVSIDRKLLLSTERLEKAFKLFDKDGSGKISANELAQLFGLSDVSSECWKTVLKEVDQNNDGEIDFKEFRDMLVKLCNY

Unmarked numbers belong to inactive results. For part of these data: Entries with a potency or affinity are not part of this list. Calls of active or inactive are those of the source. Unless noted, no rule for the calls is given here.

Sequence of Protein kinase 7 (PK7), Plasmodium falciparum 3D7 (PF3D7_0213400) (Q7YTF7 1-343): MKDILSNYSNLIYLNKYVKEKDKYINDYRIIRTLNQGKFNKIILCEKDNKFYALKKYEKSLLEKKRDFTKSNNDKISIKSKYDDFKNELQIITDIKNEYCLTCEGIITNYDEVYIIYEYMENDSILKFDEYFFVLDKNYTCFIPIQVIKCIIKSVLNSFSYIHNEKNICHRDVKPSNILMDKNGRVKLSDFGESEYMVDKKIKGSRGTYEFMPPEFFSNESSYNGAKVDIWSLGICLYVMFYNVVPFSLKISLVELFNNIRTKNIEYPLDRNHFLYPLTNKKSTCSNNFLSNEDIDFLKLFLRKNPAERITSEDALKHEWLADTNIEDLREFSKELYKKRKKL
Sequence of Calcium-dependent protein kinase 1 (Plasmodium falciparum (isolate 3D7)) (P62344 whole entry, looked up): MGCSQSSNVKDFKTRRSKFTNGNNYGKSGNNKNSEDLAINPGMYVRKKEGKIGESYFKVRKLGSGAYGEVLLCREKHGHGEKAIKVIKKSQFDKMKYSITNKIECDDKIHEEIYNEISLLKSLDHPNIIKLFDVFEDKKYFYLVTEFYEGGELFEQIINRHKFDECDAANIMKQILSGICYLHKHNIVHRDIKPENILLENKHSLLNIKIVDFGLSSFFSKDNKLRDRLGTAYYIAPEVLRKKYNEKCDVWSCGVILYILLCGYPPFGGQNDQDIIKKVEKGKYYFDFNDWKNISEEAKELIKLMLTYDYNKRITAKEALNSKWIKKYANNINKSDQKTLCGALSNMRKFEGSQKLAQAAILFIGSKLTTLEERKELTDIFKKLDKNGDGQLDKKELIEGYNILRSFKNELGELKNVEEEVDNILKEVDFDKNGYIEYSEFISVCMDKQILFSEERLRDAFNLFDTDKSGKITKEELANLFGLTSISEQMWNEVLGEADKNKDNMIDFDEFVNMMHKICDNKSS

What is called inhibition is the relative decrease from the control value, in per cent. In the case of `COc1ccc(Nc2nc(NC3CCCC3)cc(-c3ccc(OC)cc3)n2)cc1`, the growth inhibition in assay [1] is 15%; in assay [4], 86% (active). The values for the inhibition in assay [2] and in assay [3] were 12% and 2%, respectively. For the same compound, the outcome in assay [5], in assay [6], in assay [7] and in assay [8] was inactive.
Take `CC(C)n1ncc2c3c(N)nc(N)nc3ccc21`: the growth inhibition in assay [1] is 6%; in assay [4], 98% (active). The results for the inhibition in assay [2] and in assay [3] were 64% (active) and -3%, respectively. The result in assay [5], in assay [6], in assay [7] and in assay [8] was inactive.
With `CCc1ccc(CN2CCC(CN(c3ccc(N4CCOCC4)c(F)c3)S(=O)(=O)c3ccc(C(C)(C)CC)cc3)CC2)cc1`, the growth inhibition in assay [1] is 94% (active); in assay [4], 93% (active). Besides, the inhibition in assay [2] was 26%; in assay [3] it was -5%. The outcome in assay [5], in assay [6], in assay [7] and in assay [8] was inactive.
As for `N#Cc1ccc2c(c1)CCN(CCC1CCC(Nc3ncnc4ccccc34)CC1)C2` (stereo not drawn), the results for the growth inhibition in assay [1] and in assay [4] were 96% (active) and 101% (active), respectively. In addition, the inhibition was 65% (active) in assay [2] and -4% in assay [3]. Moreover, the result in assay [5], in assay [6], in assay [7] and in assay [8] was inactive.
As to `O=C(OCC1CCN(Cc2ccccc2)C1)c1ccc(Cl)cc1` (stereo not drawn), the growth inhibition in assay [1] was 4%; in assay [4], 100% (active). Further, the inhibition in assay [2] was -3%; in assay [3], 3%. Also, the outcome in assay [5], in assay [6], in assay [7] and in assay [8] was inactive.
For the compound `CCn1ccc2c(N3CCCC3=O)cc(C(=O)N[C@@H](Cc3ccccc3)[C@H](O)CNC3CCCCC3)cc21`, the growth inhibition in assay [1] is 98% (active); in assay [4], 99% (active). Besides, the inhibition was 12% in assay [2] and 2% in assay [3]. The outcome in assay [5], in assay [6], in assay [7] and in assay [8] was inactive.
Consider `CCN(CCCN1CCCCC1)c1cc(C)nc(Nc2ccc(OC)cc2)n1`, for which the growth inhibition was 24% in assay [1] and 100% (active) in assay [4]. For the same compound, the inhibition was 23% in assay [2] and -6% in assay [3]. Besides, the result in assay [5], in assay [6], in assay [7] and in assay [8] was inactive.
Consider `Cc1ccc(-n2c(Cc3cccc4ccccc34)nnc2SCCC#N)c(C)c1`, for which the growth inhibition in assay [1] is 98% (active); in assay [4], 95% (active). Besides, the inhibition in assay [2] is 0%; in assay [3], -7%. The outcome in assay [5], in assay [6], in assay [7] and in assay [8] was inactive.
With `Cc1cc(N)c2cc(NC(=O)c3cc(C(F)(F)F)cc(C(F)(F)F)c3)ccc2n1`, the figures for the growth inhibition in assay [1] and in assay [4] were 99% (active) and 102% (active), respectively. The inhibition in assay [2] was 100% (active); in assay [3], 5%. The result in assay [5], in assay [6], in assay [7] and in assay [8] was inactive.
For `COc1ccc(S(=O)(=O)N2CCC(NS(=O)(=O)c3ccc(F)cc3)CC2)cc1`, the growth inhibition was -3% in assay [1] and 80% (active) in assay [4]. The inhibition was 3% in assay [2] and 0% in assay [3]. Also, the outcome in assay [5], in assay [6], in assay [7] and in assay [8] was inactive.
As for `c1ccc(C(c2ccccc2)N2CCC(NCc3ccc(OCCCN4CCCCC4)cc3)CC2)cc1`, the growth inhibition was 101% (active) in assay [1] and 100% (active) in assay [4]. In addition, the inhibition is 74% (active) in assay [2] and 4% in assay [3]. Also, the outcome in assay [5], in assay [6], in assay [7] and in assay [8] was inactive.
For `O=S(=O)(c1ccc(OCc2ccc(Cl)cc2)cc1)c1cc2c(cc1OCc1ccccc1)CCN(C1CCC1)CC2`, the growth inhibition is 13% in assay [1] and 89% (active) in assay [4]. The inhibition is 17% in assay [2] and 6% in assay [3]. Moreover, the result in assay [5], in assay [6], in assay [7] and in assay [8] was inactive.
Consider `Cc1ccc(S(=O)(=O)NC2CCN(CCNC(=O)Nc3cc(C)nc4ccccc34)C2)cc1` (stereo not drawn), for which the growth inhibition was 42% in assay [1] and 97% (active) in assay [4]. Further, the values for the inhibition in assay [2] and in assay [3] were -2% and -3%, respectively. The result in assay [5], in assay [6], in assay [7] and in assay [8] was inactive.
For `CCc1c(CCNCCCCCCNC(C)Cc2ccc3c(c2CC)OCO3)ccc(OC)c1OC` (stereo not drawn), the growth inhibition was 64% (active) in assay [1] and 101% (active) in assay [4]. Further, the inhibition is 100% (active) in assay [2] and 0% in assay [3]. Also, the outcome in assay [5], in assay [6], in assay [7] and in assay [8] was inactive.
Turning to `CCC(N)(C#Cc1ccc(-c2c(C)[nH]c(C)c(Br)c2=O)cc1)CC`, the growth inhibition in assay [1] was 96% (active); in assay [4] it was 97% (active). Besides, the inhibition in assay [2] was 0%; in assay [3], -1%. Moreover, the outcome in assay [5], in assay [6], in assay [7] and in assay [8] was inactive.
Turning to `CC(C)c1ccc(NC(=O)c2ccc(CN3CCCN(Cc4cccc(O)c4)CC3)cc2)cc1`, the growth inhibition in assay [1] was 58% (active); in assay [4] it was 100% (active). Further, the inhibition in assay [2] is 51% (active); in assay [3], -4%. Moreover, the outcome in assay [5], in assay [6], in assay [7] and in assay [8] was inactive.
Turning to `O=C(NC1CCCCC1)N(Cc1ccc(-c2ccc(CNCc3ccc4c(c3)OCO4)cc2)cc1)C1CCN(Cc2ccccc2)CC1`, the growth inhibition was 72% (active) in assay [1] and 102% (active) in assay [4]. For the same compound, the inhibition in assay [2] was 28%; in assay [3], -2%. For the same compound, the result in assay [5], in assay [6], in assay [7] and in assay [8] was inactive.
In the case of `Fc1ccc(COc2ccc(Nc3ncnc4ccc(I)cc34)cc2Cl)cc1`, the growth inhibition in assay [1] was 30%; in assay [4] it was 86% (active). For the same compound, the results for the inhibition in assay [2] and in assay [3] were 28% and -5%, respectively. Moreover, the result in assay [5], in assay [6], in assay [7] and in assay [8] was inactive.
Take `Cc1sc(N2CCN(C)CC2)nc1C(=O)Nc1ccc(F)cc1C(F)(F)F`: the growth inhibition is 63% (active) in assay [1] and 92% (active) in assay [4]. The inhibition in assay [2] was 7%; in assay [3] it was 4%. The result in assay [5], in assay [6], in assay [7] and in assay [8] was inactive.
`O=C1OC(c2ccccc2)(c2ccccc2)CN1CC1CCN(Cc2ccc(O)c(Cl)c2)CC1`: the growth inhibition in assay [1] was 90% (active); in assay [4] it was 98% (active). The figures for the inhibition in assay [2] and in assay [3] were 26% and -1%, respectively. In addition, the outcome in assay [5], in assay [6], in assay [7] and in assay [8] was inactive.
`CCn1ccc2c(N3CCCS3(=O)=O)cc(C(=O)N[C@@H](Cc3ccccc3)[C@H](O)CNC(C)(C)c3cccc(OC)c3)cc21`: the growth inhibition in assay [1] was 98% (active); in assay [4] it was 99% (active). In addition, the inhibition is 20% in assay [2] and -8% in assay [3]. Further, the result in assay [5], in assay [6], in assay [7] and in assay [8] was inactive.
